Measured values: PubChem BioAssay (NCATS)
Values without a mark were called inactive. The call rests on the fitted dose curve; in most records, active means well fitted curve in the direction sought with a large enough effect; inconclusive means small, poorly fitted or top-dose-only effect, or another doubt; inactive means no such curve, though single readings can be large or run the other way.

These compounds were tested against T1, Hexokinase-4 (Homo sapiens) + Glucokinase regulatory protein (Homo sapiens) (UniProt P35557+Q14397) (assay: qHTS assay for inhibitors of recombinant human GCK-GKRP interaction: ADP-Glo assay (AID 743206;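 further: plate controls were DMSO plus enzyme for no effect and no enzyme for full effect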)). Settings: ADP-Glo luminescence, 60 min, 0% = vehicle-only wells with enzyme present; series mostly up to 76.9 µM; activity, positive = activation: at the top concentration.
Outline: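 Pin-transferred compounds meet a 15 nM GST-GCK/15 nM FLAG-GKRP/2 uM S6P mix (dispense concentrations). ATP is then added to 0.4 mM final with 5 mM glucose, and the reaction runs 60 min at room temperature. ADP is quantified luminescently.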

T1 sequence (P35557 whole entry, looked up): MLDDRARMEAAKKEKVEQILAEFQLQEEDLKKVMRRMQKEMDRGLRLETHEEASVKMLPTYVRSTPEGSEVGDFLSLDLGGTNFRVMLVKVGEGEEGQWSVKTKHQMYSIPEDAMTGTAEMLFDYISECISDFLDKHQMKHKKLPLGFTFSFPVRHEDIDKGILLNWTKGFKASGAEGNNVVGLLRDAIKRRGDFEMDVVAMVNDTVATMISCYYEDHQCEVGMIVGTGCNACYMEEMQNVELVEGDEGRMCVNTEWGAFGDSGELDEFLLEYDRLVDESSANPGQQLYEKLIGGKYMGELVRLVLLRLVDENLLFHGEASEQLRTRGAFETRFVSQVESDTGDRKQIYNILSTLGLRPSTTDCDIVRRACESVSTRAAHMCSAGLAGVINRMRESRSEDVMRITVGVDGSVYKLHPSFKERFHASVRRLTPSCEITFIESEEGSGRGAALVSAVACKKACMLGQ
T1 sequence (Q14397 whole entry, looked up): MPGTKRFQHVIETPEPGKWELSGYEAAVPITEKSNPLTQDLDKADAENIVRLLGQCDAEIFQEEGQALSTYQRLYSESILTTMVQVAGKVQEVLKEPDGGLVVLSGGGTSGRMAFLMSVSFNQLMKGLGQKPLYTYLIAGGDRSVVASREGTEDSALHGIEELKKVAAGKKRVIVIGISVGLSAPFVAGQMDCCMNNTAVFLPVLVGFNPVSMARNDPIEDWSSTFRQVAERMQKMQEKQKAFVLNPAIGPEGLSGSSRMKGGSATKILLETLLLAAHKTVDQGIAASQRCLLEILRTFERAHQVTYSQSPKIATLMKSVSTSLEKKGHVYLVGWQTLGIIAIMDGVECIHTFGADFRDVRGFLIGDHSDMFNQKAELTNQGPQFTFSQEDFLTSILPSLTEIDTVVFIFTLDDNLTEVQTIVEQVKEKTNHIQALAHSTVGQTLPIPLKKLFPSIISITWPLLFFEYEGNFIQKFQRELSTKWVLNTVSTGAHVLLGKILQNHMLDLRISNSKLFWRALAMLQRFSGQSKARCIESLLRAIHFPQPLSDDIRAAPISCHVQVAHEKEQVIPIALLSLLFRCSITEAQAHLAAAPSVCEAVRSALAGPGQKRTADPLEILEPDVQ

SMILES | activity, positive = activation [%]
Cc1nc2c([nH]1)c(=O)n(C)c(=O)n2Cc1ccco1 | 0.647
COCCc1ccc(OCC(O)CNC(C)C)cc1 (configuration not stated) | -0.885
CN1CCN(CC(=O)N2c3ccccc3C(=O)Nc3cccnc32)CC1 | 2.78
CN(C)CC[C@@H](c1ccc(Br)cc1)c1ccccn1 | -1.08
N[C@@H](COP(=O)(O)O)C(=O)O | 4.3
O=C1NCN(c2ccccc2)C12CCN(CCCC(c1ccc(F)cc1)c1ccc(F)cc1)CC2 | -2.61
O=C(CCNNC(=O)c1ccncc1)NCc1ccccc1 | 0.935
NC(Cc1ccc(Cl)cc1)C(=O)O (configuration not stated) | 2.87
CC(C)(C)NCC(O)c1cc(O)cc(O)c1 (configuration not stated) | 4.83
CN(C)C(=O)Oc1ccc[n+](C)c1 | -0.39
Cc1nc2ccccn2c(=O)c1CCN1CCC(C(=O)c2ccc(F)cc2)CC1 | 1.09
CSc1ccc(C(=O)c2[nH]c(=O)[nH]c2C)cc1 | -1.58
CCN(CC)CCOCCOC(=O)C1(c2ccccc2)CCCC1 | 0.96
C[C@@H](O)[C@H]1C(=O)N2C(C(=O)O)=C(SCCN=CN)C[C@H]12 | 1.88
CCn1cc(C(=O)O)c(=O)c2cc3c(cc21)OCO3 | 0.0029
Cc1scc2c1N(C(=O)CN1CCN(C)CC1)c1ccccc1NC2=O | 2.05

What follows are compounds tested against T1, Hexokinase-4 (Homo sapiens) + Glucokinase regulatory protein (Homo sapiens) (assay: qHTS assay for inhibitors of recombinant human GCK-GKRP interaction: HTRF assay (AID 743207;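 further: 0% = DMSO with GCK present and -100% = DMSO wells lacking GCK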)). Settings: recombinant GCK-GKRP HTRF binding, 60 min, with sorbitol-6-phosphate; series mostly up to 57.5 µM; activity change, negative = inhibition: at the top concentration.
Outline: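 Steps: dispense GCK–GKRP complex (5 nM each, GST- and FLAG-tagged) with 2 uM S6P; pin in compounds; add XL665/Eu-cryptate-labelled antibodies; incubate 60 min at room temperature; read time-resolved FRET at 665 and 615 nm.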

SMILES | activity change, negative = inhibition [%]
C[N+](C)(C)CCCCCCCCCC[N+](C)(C)C | 6.35
OCCN1CCN(CCCN2c3ccccc3C=Cc3ccccc32)CC1 | 2.36
C[N+](C)(C)CCOC(N)=O | -6.15
Cc1cccc(C)c1NC(=O)C(C)N (configuration not stated) | -10.3
Fc1ccc(C(c2ccc(F)cc2)N2CCN(C/C=C/c3ccccc3)CC2)cc1 | 10.5
NC(=O)c1cn(Cc2c(F)cccc2F)nn1 | 11.1
CC[N+](C)(C)c1cccc(O)c1 | -0.0902
CC(C)NCC(O)c1cc(O)cc(O)c1 (configuration not stated) | -2.56
CCCC(C(=O)OCCN(CC)CC)(c1ccccc1)c1ccccc1 | 11.2
CC1=NS(=O)(=O)c2cc(Cl)ccc2N1 | -13
OC(CCN1CCCCC1)(c1ccccc1)C1CCCCC1 (configuration not stated) | 11.1
COc1ccc2c(c1OC)C(=O)O[C@@H]2[C@H]1c2c(cc3c(c2OC)OCO3)CCN1C | -18
C(=C\c1ccccc1)/CN1CCN(C(c2ccccc2)c2ccccc2)CC1 | -7.05
C#CCN(C)CCCOc1ccc(Cl)cc1Cl | -0.969
CC(C)COCC(CN(Cc1ccccc1)c1ccccc1)N1CCCC1 (configuration not stated) | -2.62
Cc1nc2c([nH]1)c(=O)n(C)c(=O)n2Cc1ccco1 | -1.02

SMILES | activity change, negative = inhibition [%]
COCCc1ccc(OCC(O)CNC(C)C)cc1 (configuration not stated) | -3.61
CN1CCN(CC(=O)N2c3ccccc3C(=O)Nc3cccnc32)CC1 | -13.9
CN(C)CC[C@@H](c1ccc(Br)cc1)c1ccccn1 | -6.2
N[C@@H](COP(=O)(O)O)C(=O)O | 8.78
O=C1NCN(c2ccccc2)C12CCN(CCCC(c1ccc(F)cc1)c1ccc(F)cc1)CC2 | 5.55
O=C(CCNNC(=O)c1ccncc1)NCc1ccccc1 | -0.287
NC(Cc1ccc(Cl)cc1)C(=O)O (configuration not stated) | 1.94
CC(C)(C)NCC(O)c1cc(O)cc(O)c1 (configuration not stated) | 4.44
CN(C)C(=O)Oc1ccc[n+](C)c1 | 7.28
Cc1nc2ccccn2c(=O)c1CCN1CCC(C(=O)c2ccc(F)cc2)CC1 | 3.18
CSc1ccc(C(=O)c2[nH]c(=O)[nH]c2C)cc1 | 3.11
CCN(CC)CCOCCOC(=O)C1(c2ccccc2)CCCC1 | 19.4
C[C@@H](O)[C@H]1C(=O)N2C(C(=O)O)=C(SCCN=CN)C[C@H]12 | -0.889
CCn1cc(C(=O)O)c(=O)c2cc3c(cc21)OCO3 | -17.9
Cc1scc2c1N(C(=O)CN1CCN(C)CC1)c1ccccc1NC2=O | -0.471
